In the library only some 0.37% were active in any assay of this set; here they are far more common.
Vif-APOBEC3F blk = inhibitors of Vif-A3F interaction; actives 0.2% (n = 390,000); Potency, µM (doses to about 46.1 µM), for the others: at the top dose activity, negative = active; HeLa A3F-eYFP + Vif (tagged APOBEC3F with the HIV-1 protein that degrades it), YFP fluorescence increase; AID 602313; note: potency is the fitted concentration of half-maximal effect; % of control where 0% means no effect; nearly all actives have a fitted effect of over 65% in size
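HeLa cells stably expressing Vif plus C-terminally eYFP-tagged A3F were seeded, incubated overnight at 37 deg C, dosed with compound, incubated overnight again at 37 deg C. Yellow fluorescence (Ex 488/Em 500-530) reported blocked Vif-mediated A3F-eYFP degradation.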
Vif-APOBEC3G blk = blocks the Vif interaction with human APOBEC3G | Q9HC16 | HeLa A3G-eYFP + Vif (tagged APOBEC3G with the HIV-1 protein that degrades it), YFP fluorescence, overnight | Potency, µM (highest dose often 46.1 µM), without a hit: top-dose activity, negative = active, usual class: inhibitors | actives 0.076% (n = 410,000) | AID 602310; note: potency is the fitted concentration of half-maximal effect; % is set by controls: 0 for no effect and ±100 for the full control effect; nearly all actives have a fitted effect of over 60% in size
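HeLa cells stably expressing Vif and C-terminally eYFP-tagged A3G, seeded overnight at 37 deg C, then exposed to compound by pintool overnight at 37 deg C. Rise in yellow fluorescence (Ex 488/Em 500-530, Acumen) marks blocked Vif-driven A3G degradation.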
PTAP TSG101 blk = blocks PTAP/TSG101 interaction to inhibit HIV-1 budding. Q99816. Fluorescence polarization, FITC-PTAP peptide / Tsg101 binding. Potency, µM (series often up to 115 µM), for the others: at the highest dose activity change, negative = inhibition, actives largely listed as inhibitors. 340,000 tested, under 10 active. AID 493005; active = well fitted inhibition curve with a large enough effect in the main read-out, with a control signal flat, not every such curve was filed as active; inconclusive = small, poorly fitted or top-dose-only effect, or effect the other way, or a change in a side signal; inactive = no such curve, though single readings can be large or run the other way; note: potency is the fitted concentration of half-maximal effect; % of control where 0% means no effect
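Tsg101 binding domain (10 uM final) was mixed with compound and a FITC-labeled PTAP peptide (50 nM final) in HEPES pH 7.5 buffer with NaCl, Tween 20, EDTA and TCEP; fluorescence polarization was read after 20 min at r.t.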
MBNL1-CUG inh = blocks human MBNL1 binding to CUG repeat RNA; Potency, µM (doses to about 57.5 µM), inactives show top-dose activity change, negative = inhibition, most hits filed as inhibitors; AID 2675; TR-FRET MBNL1-His/biotin-(CUG)12 binding, 665/545 ratio; actives 0.036% (n = 280,000); Q9NR56; active = well fitted inhibition curve with a large enough effect in the signal ratio, with a control signal flat, not every such curve was filed as active; inconclusive = small, poorly fitted or top-dose-only effect, or effect the other way, or a change in a side signal; inactive = no such curve, though single readings can be large or run the other way; the % refers to the signal ratio; note: potency is the fitted concentration of half-maximal effect; % is set by controls: 0 for no effect and ±100 for the full control effect
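His-tagged MBNL1 binding to biotinylated (CUG)12 RNA was measured by TR-FRET using terbium anti-His antibody (0.055 ng/ul final) and streptavidin-XL665 (5 nM final). Compounds were titrated 92 nM to 58 uM; 60 min at room temperature.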
CBFb-RUNX1 inh = blocks binding between human CBF-beta and RUNX1; AlphaScreen CBFb-His/RUNX1-biotin binding, biochemical; Potency, µM (doses to about 59.8 µM), for inactives: at the top dose activity, negative = inhibition, hits mostly inhibitors; 230,000 tested, under 10 active; Q01196+Q13951; note: % of control where 0% means no effect
Target sequence (Q01196 whole entry, looked up): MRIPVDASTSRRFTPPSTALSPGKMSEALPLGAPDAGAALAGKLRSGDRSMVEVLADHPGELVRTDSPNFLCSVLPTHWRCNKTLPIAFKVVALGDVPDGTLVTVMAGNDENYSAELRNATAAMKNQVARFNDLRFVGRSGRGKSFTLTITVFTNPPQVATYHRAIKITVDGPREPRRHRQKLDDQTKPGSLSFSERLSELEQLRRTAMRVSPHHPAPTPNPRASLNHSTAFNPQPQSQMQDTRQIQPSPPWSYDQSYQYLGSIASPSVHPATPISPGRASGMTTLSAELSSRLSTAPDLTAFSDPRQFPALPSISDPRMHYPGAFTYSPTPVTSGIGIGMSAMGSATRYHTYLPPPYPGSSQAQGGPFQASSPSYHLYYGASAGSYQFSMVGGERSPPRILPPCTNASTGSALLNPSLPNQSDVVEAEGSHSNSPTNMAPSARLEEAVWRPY
Target sequence (Q13951 whole entry, looked up): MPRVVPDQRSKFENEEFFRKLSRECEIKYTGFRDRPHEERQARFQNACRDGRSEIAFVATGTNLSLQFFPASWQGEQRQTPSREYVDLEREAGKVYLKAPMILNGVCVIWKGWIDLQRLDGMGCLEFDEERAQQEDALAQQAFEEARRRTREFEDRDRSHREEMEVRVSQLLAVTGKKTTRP
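Bead-based AlphaScreen assay; binding partners His-tagged CBF-beta and biotinylated RUNX1 at 30 nM each. Compound exposure 15 min after a 20-min protein preincubation; bead step 90 min; all steps at room temperature.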
Epigenetic derep = epigenetic control regulation, reporter derepression; murine LDR cells, GFP reporter derepression, 30 h; Potency, µM (series often up to 53.9 µM), without a hit: top-dose GFP activation, actives largely listed as activators; actives 0.2% (n = 280,000); AID 1865; note: potency is the fitted concentration of half-maximal effect; % of control where 0% means no effect; nearly all actives have a fitted effect of over 60% in size
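Murine LDR cells carrying a silenced, genomically integrated CMV-driven GFP reporter were exposed to compound for 30 hours at 37 C. After PBS washes, GFP-positive cells (20–120 um objects) were counted by laser-scanning microplate cytometry.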
* hit, by the source's call; ? = inconclusive; nt = no result given; [ ] = dose if it differs, or a comment. Unless noted, calls come from the whole dose curve; as a rule, active = well fitted curve in the direction sought with a large enough effect; inconclusive = small, poorly fitted or top-dose-only effect, or another doubt; inactive = no such curve, though single readings can be large; an effect the other way counts as inactive or inconclusive.

SMILES | Vif-APOBEC3F blk | Vif-APOBEC3G blk | PTAP TSG101 blk | MBNL1-CUG inh | CBFb-RUNX1 inh | Epigenetic derep
CCN(CC)c1ccc2cc(-c3nc(-c4cc(OC)c(OC)c(OC)c4)no3)c(=O)oc2c1 | ? | ? | nt | nt | nt | 12.6µM*
COc1cc(/C=C(/C(=O)c2cccs2)c2nc3ccccc3[nH]2)ccc1O | -15.4% | 10µM* | -4.1% | -9.1% | -3.5% | 6.4%
C(=C\c1ccnc2ccccc12)/c1ccccc1 | nt | -4.5% | nt | nt | nt | nt
COc1ccc(NC(=O)c2sc3nc4c(cc3c2N)CN(Cc2ccccc2)CC4)cc1OC | nt | nt | nt | nt | nt | 17.8µM*
CCOc1ccc2[nH]c3c(=O)n(CCc4ccc(OC)cc4)cnc3c2c1 | 4.3% | 1.6% | 0.0% | -5.8% | 6.9% | 25.1µM*
CN(C)c1ccc(/C=N/N(CCO)C2=NS(=O)(=O)c3ccccc32)cc1 | 22.4µM* | 4.7% | ? | 3.2% | nt | nt
O=C(COC(=O)c1ccccc1OCc1cccc(Br)c1)Nc1ccc(Br)cc1 | nt | -2.4% | nt | nt | nt | nt
Nc1c(C(=O)Nc2ccc(S(=O)(=O)N3CCCC3)cc2)sc2nc3ccc(OC(F)(F)F)cc3cc12 | 22.4µM* | ? | ? | 18.0% | 0.8% | 7.94µM*
N#Cc1nc(-c2ccc(OCc3ccccc3Cl)cc2)oc1N1CCCCCC1 | nt | 4.1% | nt | nt | nt | nt
N#Cc1c(C(F)(F)F)cc(-c2ccco2)nc1SCc1ccccn1 | 25.1µM* | ? | 0.2% | 78.0% | -16.1% | ?
O=C1c2cccc3c(N4CCCCC4)ccc(c23)C(=O)N1c1ccccc1O | 8.91µM* | 13.7% | ? | ? | ? | ?
CN1C2CCC1/C(=C\c1ccc(F)cc1)C(=O)/C2=C/c1ccc(F)cc1 | ? | -21.2% | -1.1% | -7.7% | 2.5% | ?
CC(C)(C)n1ncc2c(=O)n(Cc3ccccc3C(F)(F)F)cnc21 | nt | 2.2% | nt | nt | nt | nt
N#Cc1ccc(NC(=O)COc2ccccc2C(=O)Nc2ccccc2)cc1 | nt | 2.0% | nt | nt | nt | nt
CCN(CC)c1ccc(/C=C/C(=O)C2C(=O)C=C(C)OC2=O)cc1 (stereo not given) | -314.0% | 13.2% | ? | 11.4% | -3.8% | 11.2µM*
CN1C(=O)c2cccc(NCCCCCCN3C(=O)c4ccccc4C3=O)c2C1=O | 0.9% | -0.6% | 0.5% | 8.5% | 4.6% | 2.4%
Cc1cccc2c(C(O)c3cn(C)c4ccccc34)c[nH]c12 (stereo not given) | nt | -20.6% | nt | nt | nt | nt
CCOC(=O)OCC1OC(C#Cc2ccc(F)cc2F)C=CC1OC(=O)OCC (stereo not given) | nt | nt | nt | nt | 6.4%[13.1 µM] | 0.0%[10.1 µM]
CC1Sc2ccc(C(=O)NCc3ccccn3)cc2NC1=O (stereo not given) | 12.6µM* | 2.3% | 5.1% | nt | nt | nt
CCOc1cc([N+](=O)[O-])cc2c1C(=O)Nc1ccccc1O2 | 22.4µM* | ? | ? | 7.3% | -4.8% | ?
O=C(C[n+]1cccc2cc(Cl)ccc21)c1ccc2c(c1)CCCC2 | nt | 0.6% | nt | nt | nt | nt
Cc1ccc(CN2[C@H](C)[C@H](c3ccccc3)OCCS2(=O)=O)cc1 | nt | 3.1% | nt | nt | nt | nt
CCSC1=N/C(=C\C=C2/Oc3ccccc3N2CC)C(=O)S1 | 6.31µM* | 7.08µM* | ? | ? | ? | 11.2µM*
CCN(CC(=O)Nc1ccccc1-c1ccccc1)Cc1nc2ccccc2c(=O)[nH]1 | -0.7% | 7.08µM* | -2.8% | -4.1% | 1.2% | 4.0%
CCOC(=O)/C=C1\CN(Cc2ccc(OC)cc2)S(=O)(=O)c2ccc(C(F)(F)F)cc21 | nt | -1.3% | nt | nt | nt | nt
CC1CCN(S(=O)(=O)c2ccc3c(c2)oc(=O)n3CC(=O)NC(C)c2ccccc2)CC1 (stereo not given) | 0.5% | 3.6% | nt | nt | nt | 0.0%
Cc1cc(Cl)cc2c(N=Nc3ccccc3C(=O)O)c(O)[nH]c12 | 0.8% | -1.1% | -5.5% | -1.5% | nt | nt

High-throughput results: PubChem, National Center for Advancing Translational Sciences (NCATS)
